Experimental data as given in PubChem BioAssay (EPA / NIEHS).
Calls of active or inactive are those of the source. Rule for the calls: active = hit-call score of the fitted dose curve at least 0.9, where 1 is the maximum; inactive = score below 0.9.

What follows are compounds tested on Glutathione S-transferase M3 (GSTM3), GSTM3 (gene 2947) (assay: LTEA_HepaRG_GSTM3: Life Technologies and Expression Analysis (LTEA) Assay for Glutathione S-transferase M3 (GSTM3) using HepaRG (AID 2283501)). Conditions: mRNA level, 48 h; actives raise or lower the signal.
Procedure: LTEA_HepaRG is a cell based, multiplexed-readout assay that uses HepaRG, a human liver cell line, with measurements taken at 48 hours after chemical dosing on a 96-well plate.LTEA_HepaRG_GSTM3 is one of 102 assay component(s) measured in the LTEA HepaRG cell culture assay. It is a marker of Oxidative Stress.Data from the assay component LTEA_HepaRG_GSTM3 was analyzed into 1 endpoint. This assay endpoint, LTEA_HepaRG_GSTM3, was analyzed with bidirectional fitting relative to DMSO as the negative control and baseline of activity. Using a type of inducible reporter, measures of mRNA induction for gain or loss-of-signal activity can be used to understand regulation of transcription factor activity. To generalize the intended target to other relatable targets, this assay endpoint is annotated to the transferase intended target family, where the subfamily is alkyl and aryl transferase.
A total of 1060 chemcials from the ToxCast library were tested in eight-point concentration-response experiments. Cell culture and cytotoxicity assays were conducted at Thermo Fisher Scientific's Custom Services facility (Madison, WI). A single lot of human HepaRG cells (Thermo Fisher Scientific, Frederick, MD) was used for the cell culture experiments. 96-well format collagen type I coated plates of human HepaRG cells were prepared using established methods. Briefly, cryopreserved HepaRG cells were thawed, plated at a density of approximately 100,000 cells/well in HepaRG Thaw, Plate, and General Purpose media (HPRG770, Thermo Fisher Scientific), and incubated for 48 hours. 0.5% DMSO was selected as vehicle control to balance the requisite need of DMSO in HepaRG cultures to maintain differentiation (for example, baseline metabolism, proportions of hepatocytes vs. cholangiocytes), while enabling further hepatic receptor pathway activation (for example, PXR and CAR) in response to chemical exposure. 48 hours after plating, the culture medium was replaced with HepaRG Serum-Free Incudtion Media. Cells were exposed to each test chemical in duplicate and maintained in CO2 incubators for another 48 hours. Chemical plates were thawed to room temperature and 200x concentrations of treatment groups were prepared. 8-point conentration-reponse curves were made with the highest exposure at 100 uM, followed by half-log dilutions, all in 0.5% DMSO. Each test plate contained variouse controls, induction positive controls (1mM phenobarbital), cytotoxicity positive controls ([…] aflatoxin B1), vehicle controls (0.5% DMSO), and total lysis controls (0.5% DMSO). Cell morphology images were taken using an Essen IncuCyte FLR automated microscope, with six 96-well plates imaged in about 24 minutes. Images were captured and exported and JPEG files. Spent culture media was transfered to black-well plates for the LDH assay, and remaining media was sorted at -80 C for later use. Cells were treated with RLT buffer and frozen until shipped for gene expression analysis. Total RNA was isolated from the cell suspension in 75 uL of Buffer RLT (Qiagen, Germantown, MD 20874) by Quintiles/Expression Analysis (Durham, NC) using a custom isolation procedure. Total RNA from each plate well was transferred to a preamplification plate. Fluidigm's 96.96 Dynamic ArrayTM (Fluidigm, Amsterdam, the Netherlands) technology was used for gene expression analyses by quantitative reverse transcription polymerase chain reaction (qRT-PCR, performed by Quintiles/Expression Analysis, Durham, NC)89. Standard TaqManTM Assays (Applied Biosystems/ThermoFisher Scientific, Foster City, CA) were used to assess the expression of 93 genes selected based on their selectivity and sensitivity to important hepatic receptors known to be modulated by environmental chemicals; importance in human hepatocyte functionality; and hepatotoxicity. […]

| SMILES | outcome | AC50 |
| --- | --- | --- |
| ClC1(Cl)C2(Cl)C3(Cl)C4(Cl)C(Cl)(Cl)C5(Cl)C3(Cl)C1(Cl)C5(Cl)C24Cl (stereo unspecified) | inactive | – |
| C[C@]12CCC(=O)C[C@@H]1CC[C@@H]1[C@@H]2CC[C@]2(C)[C@@H](O)CC[C@@H]12 | inactive | – |
| CC(C)(C)c1cc(O)ccc1O | inactive | – |
| O=C(Nc1ccc2[nH]ccc2c1)c1cc2cc(F)ccc2n1Cc1cccc(F)c1 | inactive | – |
| CCC(=O)C(CC(C)N(C)C)(c1ccccc1)c1ccccc1 (stereo unspecified) | – | 36.2 µM (active) |
| O=c1[nH]c(=O)[nH]c(=O)[nH]1 | inactive | – |
| CC(C)(OO)c1ccccc1 | inactive | – |
| Cn1sc(Cl)cc1=O | inactive | – |
| Oc1cccc2cccnc12 | inactive | – |
| O=[N+]([O-])c1ccc(O)c([N+](=O)[O-])c1 | – | 12.7 µM (active) |
| CC(=O)[O][Hg][c]1ccccc1 | inactive | – |
| CCOP(=S)(OCC)SCSP(=S)(OCC)OCC | inactive | – |
| CC(C)(C)CC(C)(C)c1ccc(O)cc1 | inactive | – |
| ClCC(Cl)CCl | inactive | – |
| O=C(O)C(Cl)(Cl)Cl | inactive | – |
| COc1cc(-c2ccc(N)c(OC)c2)ccc1N | inactive | – |

| SMILES | outcome | AC50 |
| --- | --- | --- |
| CCCCCCCCc1ccc(O)cc1 | inactive | – |
| CN(C)N=O | inactive | – |
| C=CC(=O)OCCCCCC(C)C | inactive | – |
| CCC(C)(C)c1ccc(O)c(C(C)(C)CC)c1 | inactive | – |
| CCN1CCC2(CC1)COc1cc3c(cc12)N(C(=O)c1ccc(-c2ccc(-c4nnc(C)o4)cc2C)cc1)CC3 | inactive | – |
| Cc1ccccc1N | inactive | – |
| C=C(C)C(=O)[O][Sn]([CH2]CCC)([CH2]CCC)[CH2]CCC | inactive | – |
| NC(=O)O | inactive | – |
| C[C@@H]1C[C@@H]([C@H](O)CC2CC(=O)NC(=O)C2)C(=O)[C@@H](C)C1 | – | 5.85 µM (active) |
| O=C(O)C(F)(F)C(F)(F)C(F)(F)C(F)(F)C(F)(F)C(F)(F)C(F)(F)C(F)(F)C(F)(F)C(F)(F)F | inactive | – |
| CC(C)(c1ccccc1)c1ccc(O)c(C(C)(C)c2ccccc2)c1 | inactive | – |
| CCOP(=S)(OCC)Oc1nc(Cl)c(Cl)cc1Cl | inactive | – |
| CC12CC1(C)C(=O)N(c1cc(Cl)cc(Cl)c1)C2=O (stereo unspecified) | inactive | – |
| O=C1C2(Cl)C3(Cl)C4(Cl)C(Cl)(Cl)C5(Cl)C3(Cl)C1(Cl)C5(Cl)C24Cl (stereo unspecified) | inactive | – |
| O=C(O)C(F)(F)C(F)(F)C(F)(F)C(F)(F)C(F)(F)C(F)(F)F | inactive | – |
